In the library only some 9.2% were active in any assay of this set; here they are far more common.
JMJD2E inh – inhibitors of human JMJD2E histone demethylase | B2RXH2 | JMJD2E catalytic domain, FDH-coupled NADH fluorescence (FDH is formaldehyde dehydrogenase) | Potency, µM (series often up to 57.1 µM), for inactives: at the highest dose activity change, negative = inhibition, usual class: inhibitors | actives 1.6% (n = 230,000);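 further: 0% = wells with enzyme and -100% = buffer wells without enzyme; nearly all actives have a fitted effect of over 50% in size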
HPGD inh – HPGD (human) dehydrogenase inhibition; P15428; purified HPGD, NADH fluorescence kinetic, PGE2 substrate; Potency, µM, inactives show at the top dose activity change, negative = inhibition, most hits filed as inhibitors; actives 4.3% (n = 150,000); further: on the % scale 0 is the no-effect control and ±100 the full control effect
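NADH formation kinetics: reaction with 30 uM PGE2 and 1 mM NAD+ (final), 20 nM enzyme, Tris-HCl pH 8 with Tween 20, after 15 min compound preincubation at room temperature. Fluorescence change, last versus first of five reads.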
HTT aggregate – reduces HttQ103-GFP aggregates in PC12 cells. PC12 HttQ103-GFP aggregates, Acumen cytometry, 40 h. Potency, µM (titrated, usually from 46.1 µM), for the others: at the top dose activity change, negative = inhibition, usual class: inhibitors. actives 1.1% (n = 220,000). AID 1688; active means well fitted curve in the direction sought with a large enough effect; inconclusive means small, poorly fitted or top-dose-only effect, or another doubt; inactive means no such curve, though single readings can be large; an effect the other way counts as inactive or inconclusive; further: on the % scale 0 is the no-effect control and ±100 the full control effect; nearly all actives have a fitted effect of over 60% in size
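Read-out: GFP aggregate count by laser scanning cytometer (488 nm excitation, 500-530 nm emission, 1–25 µm objects >6 SD above background). Cells: PC12, inducible HTTex1-Q103-GFP, 100 nM tebufenozide; compounds titrated.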
ALDH1A1 inh – inhibitors of human aldehyde dehydrogenase 1A1 | P00352 | Purified ALDH1A1, NADH fluorescence, propionaldehyde substrate | Potency, µM (top dose mostly 75.3 µM), without a hit: top-dose activity, negative = inhibition, usual class: inhibitors | actives 7.3% (n = 220,000) | AID 1030;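 further: plate controls were no enzyme wells and a reference inhibitor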
Target sequence (P00352 whole entry, looked up): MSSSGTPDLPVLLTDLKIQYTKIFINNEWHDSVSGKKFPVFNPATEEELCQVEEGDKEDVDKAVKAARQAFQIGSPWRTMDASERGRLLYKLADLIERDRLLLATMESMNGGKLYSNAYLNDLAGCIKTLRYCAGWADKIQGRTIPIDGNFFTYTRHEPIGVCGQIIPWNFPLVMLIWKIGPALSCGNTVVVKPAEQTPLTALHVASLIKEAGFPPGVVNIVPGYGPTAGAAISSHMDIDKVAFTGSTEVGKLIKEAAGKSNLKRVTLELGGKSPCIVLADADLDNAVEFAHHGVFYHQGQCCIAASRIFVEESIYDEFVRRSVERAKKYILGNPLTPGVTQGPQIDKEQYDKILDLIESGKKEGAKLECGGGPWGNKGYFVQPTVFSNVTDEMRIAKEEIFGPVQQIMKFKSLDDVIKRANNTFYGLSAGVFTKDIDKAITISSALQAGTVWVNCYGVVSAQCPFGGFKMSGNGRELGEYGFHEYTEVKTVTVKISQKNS
Lamin A splicing – modulators of lamin A splicing. HeLa LMNA splicing GFP/RFP minigene ratio, 48 h. Potency, µM (titrated, usually from 46.1 µM), for inactives: top-dose ratio change, negative = inhibition, usual class: inhibitors. actives 0.01% (n = 200,000); active means well fitted inhibition curve with a large enough effect in the signal ratio, with a control signal flat, not every such curve was filed as active; inconclusive means small, poorly fitted or top-dose-only effect, or effect the other way, or a change in a side signal; the % refers to the signal ratio; further: on the % scale 0 is the no-effect control and ±100 the full control effect
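Read-out is the ratio of GFP to DsRed2 object intensity, acquired by 488 nm laser-scanning cytometry on HeLa lamin A-EGFP minigene reporter cells. Compound incubation 48 hrs at 37 °C in Opti-MEM with 2% FBS; DMSO 0.5% final.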
HTT ATP protect – protects HTT-Q103 PC12 cells, measured by ATP. PC12 HTT-Q103 induced, cytoprotection, ATP luminescence, 40 h. Potency, µM (doses to about 56.4 µM), for the others: cytoprotection (ATP increase), actives largely listed as activators. actives 0.14% (n = 230,000); active means well fitted curve in the direction sought with a large enough effect; inconclusive means small, poorly fitted or top-dose-only effect, or another doubt; inactive means no such curve, though single readings can be large; an effect the other way counts as inactive or inconclusive; further: % of control where 0% means no effect; nearly all actives have a fitted effect of over 45% in size
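Huntington model: PC12 line, ecdysone-inducible HTTQ103 exon1–GFP, tebufenozide 100 nM. Test articles in a dose series. Endpoint luminescence from cellular ATP.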
An asterisk follows results filed as active; ? = inconclusive; nt = not tested or not shown; [ ] = another dose, or the depositor's remark. Unless noted, the call rests on the fitted dose curve; in most records, active means well fitted inhibition curve with a large enough effect (not every such curve was filed as active); inconclusive means small, poorly fitted or top-dose-only effect, or another doubt; inactive means no such curve, though single readings can be large or run the other way. Potency means the concentration at half of the fitted maximal effect.

SMILES	JMJD2E inh	HPGD inh	HTT aggregate	ALDH1A1 inh	Lamin A splicing	HTT ATP protect
CS(=O)(=O)N1CCC(C(=O)NCCC2=CCCCC2)CC1	10%	-4%	-4%	?	5%	4%
CCOc1ccccc1C(=O)Nc1nnc(C(C)C)s1	-20%	-12%	-4%	1.3µM*	-8%	-18%
CC(OC(=O)c1cccs1)C(=O)NCc1ccco1 (configuration not stated)	4%	-25%	-14%	13%	5%	2%[10 µM]
O=C(/C=C/c1ccco1)NCCc1ccccc1	-14%	nt	5%	22µM*	nt	3%
COc1cc2oc(=O)cc(-c3ccc(-c4ccc(NC(C)=O)cc4)cc3)c2c(OC)c1OC	nt	?	nt	?	nt	-79%
CCCC(c1nnnn1Cc1ccco1)N1CCN(C(=O)c2ccco2)CC1 (configuration not stated)	0%	-10%	8%	13µM*	-3%	-28%[10 µM]
COc1ccc(N2C(=O)C3CCCN3C2c2ccc(C)cc2)cc1 (configuration not stated)	4%	0%	3%	20µM*	-1%	-10%
CN1c2ccsc2C(O)=C(C(=S)Nc2ccc(F)c(Cl)c2)S1(=O)=O	?	?	-2%	9.5µM*	?	-44%
CC(C)N1CCN(c2ccc(OC[C@@H]3CO[C@@](Cn4cncn4)(c4ccc(Cl)cc4Cl)O3)cc2)CC1	2%[25.5 µM]	-4%	6%[20.6 µM]	6%[20.9 µM]	?	-20%[40.3 µM]
CCOC(=O)c1c(NC(=O)C2=C(C)NC(=S)NC2c2ccc(CC)cc2)sc(C)c1C (configuration not stated)	?	?	?	28µM*	?	0%[10 µM]
CC(C)N=C(N)/N=C(\N)Nc1ccc(Cl)cc1	4%[25.5 µM]	0%	10%[20.6 µM]	5%[20.9 µM]	?	-4%[40.3 µM]
Cc1cccc(-c2n[nH]c(=S)n2C)c1	-13%	nt	3%	13%	-5%[9.22 µM]	-24%
NCCCCCCN	nt	-6%	nt	2%	nt	-1%
COc1cc2ccccc2cc1C(=O)NCC(c1cccs1)N(C)C (configuration not stated)	?	nt	?	?	?	-167%
COc1ccc(N2C(=O)C3C(C2=O)C2C=CC3C23CC3)c([N+](=O)[O-])c1 (configuration not stated)	-6%	nt	-4%	-2%	10%[46 µM]	-23%
O=C(CCl)Nc1ccccc1Sc1ccc(Cl)cc1	-3%	-11%	-9%	4µM*	?	-3%
COC(=O)c1cc(C)nc(Sc2ccccc2N)n1	?	nt	-32%[9.22 µM]	3.5µM*	nt	-32%[10 µM]
Cc1c(C(=O)Nc2ccc(C(C)C)cc2)sc2nc[nH]c(=O)c12	nt	nt	nt	nt	-11%[46 µM]	nt
Cc1ccc(-c2nn3c(C)nnc3s2)cc1NC(=O)c1ccc(-c2ccc(Cl)cc2Cl)o1	?	?	-27%[9.22 µM]	?	6%	-32%[0.074 µM]
CCCCCCCCCCCCCC[N+](C)(C)C	nt	nt	16µM*	nt	nt	-107%
O=C(CCSc1ccc(Cl)cc1)NN=C1CCCCCC1	4%	nt	-4%	11µM*	nt	9%
O=C(CCCOc1ccc(Cl)cc1)N1CCOCC1	15%	-19%	14%	3%	3%	-4%
Cc1ccc(S(=O)(=O)N2CCCCC2)cc1NC(=O)COC(=O)c1ccc(O)cc1	-2%	nt	6%	?	-24%[46 µM]	8%[10 µM]
CCCc1cc(=O)[nH]c(SCC(=O)C(C)(C)C)n1	16%	-17%	20%[9.22 µM]	-12%	1%	12%
COC(=O)c1cccc(NC(=O)CCNC(=O)c2ccc([N+](=O)[O-])cc2)c1	1%	-2%	0%	13%	7%	26%[0.074 µM]
SMILES	JMJD2E inh	HPGD inh	HTT aggregate	ALDH1A1 inh	Lamin A splicing	HTT ATP protect
O=C(Nc1cccc(Oc2ccc3c(c2)C(=O)NC3=O)c1)c1cccs1	0%	14µM*	?	2%	4%	-16%[10 µM]
COC(=O)c1sc(NC(=O)c2cc(-c3ccccc3)nc3ccccc23)c(C#N)c1C	-1%	3.5µM*	2.2µM*	14µM*	?	-44%
O=C(CSc1nc2cc(Cl)ccc2s1)c1cc2ccccc2o1	?	?	-1%	28µM*	9%	-2%
CCc1ccc(NC(=O)c2ccc3c(=O)n4c(nc3c2)CCCCC4)cc1	2%	nt	12%[9.22 µM]	nt	nt	16%[10 µM]
COc1c2ccoc2nc2c(OC)c(O[C@@H]3O[C@H](C)[C@@H](O)[C@@H](O)[C@H]3O)ccc12	?	?	nt	?	nt	-24%
COC(=O)[C@@H]1[C@@H]2C[C@H]3c4[nH]c5cc(OC)ccc5c4CCN3C[C@@H]2C[C@H](OC(=O)c2cc(OC)c(OC)c(OC)c2)[C@H]1OC	10µM*	-22%	nt	?	-14%	-34%[17.1 µM]
COc1cccc(-c2csc(NC(C)=O)n2)c1	-4%	?	?	11µM*	-10%	-22%[10 µM]
CC1CCCC(C)N1C(=O)c1cc(-c2ccc(Cl)c(Cl)c2)on1 (configuration not stated)	-6%	18µM*	-28%	-19%	10%	-20%
O=C(O)C(Cc1ccccc1)N1C(=O)/C(=C/c2ccccc2)SC1=S (configuration not stated)	-3%	-23%	3%	-6%	-10%	19%[10 µM]
O=C(O)CCCc1nc2ccccc2s1	2%	-8%	?	0%	8%	18%
COc1cccc(-n2c(SCC(=O)OC(C)C)nnc2-c2cccnc2)c1	3%	22µM*	3%	-6%	13%	11%[10 µM]
Fc1cccc(CSc2ncnc3c2ncn3[C@H]2CCCS2)c1	nt	-24%	nt	-12%[13.5 µM]	nt	-9%[10 µM]
N#CC1=C(N)C2=CCCC[C@H]2[C@H](c2ccc(Br)cc2)C1(C#N)C#N	-1%	-25%	7%	13µM*	?	2%[10 µM]
COc1ccc(CCNc2nc(C)nc3c2oc2ccccc23)cc1OC	0%	-18%	?	-27%	?	-68%[10 µM]
O=C1C=CC(=O)N1CCCCCCN1C(=O)C=CC1=O	2%	2.2µM*	5µM*	0.22µM*	?	-88%[10 µM]
CC(=O)Nc1ccc(NC(=O)Cn2cnc3c(nnn3Cc3ccc(F)cc3)c2=O)cc1	-5%	nt	21%[9.22 µM]	11µM*	nt	-13%
COc1ccc(C(=O)N[C@H](C(=O)OCc2cc(=O)oc3cc(C)ccc23)C(C)C)cc1	-6%	-27%	?	11µM*	-9%	15%[10 µM]

Screens from PubChem.
